This is an account of results in PubChem BioAssay AID652154 (Broad Institute, 2013).

The whole screen tested about 360,000 compounds, of which about 4,200 (1.2%) were called active. The list comes from a sample in which actives are over-represented; it also holds similar structures and randomly drawn compounds. Unmarked numbers belong to inactive results.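 How the source made its calls: active means mean replicate inhibition at least 60% with every replicate also reaching 60%; inconclusive means only one of the two criteria is met; inactive means mean below 60% and not all replicates reaching 60%.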

This test is described as follows: inhibitors of PAX8-driven TPO luciferase reporter, primary screen, RMG-I cells, single concentration (AID 652154).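 Further: luciferase light reporting Pax8 driven TPO promoter activity; plate controls were median of neutral control wells for no effect and mitoxantrone controls for full effect.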 The conditions noted are these: SteadyGlo, 24 h, at 12.6 µM, stronger effect = higher value. (A reporter such as luciferase makes a cellular process visible.)
As a reminder, the inhibition is the drop in the measured response relative to a control, in per cent. For `Cc1ccccc1S(=O)(=O)N1CC(=O)N2[C@H](CO)[C@H](c3ccc(C#CC4CC4)cc3)[C@@H]2C1`, the inhibition is -7.36%. With `CN(Cc1ccc(F)cc1)C(=O)CN1C(=O)c2ccccc2S1(=O)=O` the figure was -2.85%; with `COc1ccc(S(=O)(=O)Nc2ccc3c(c2)C(=O)N([C@@H](C)CO)C[C@H](C)[C@@H](CN(C)S(=O)(=O)c2ccc(F)cc2)OCCCC[C@H](C)O3)cc1`, 68.7% (active); with `COc1cccc(C(=O)Nc2nnc(S(=O)(=O)N(C)c3ccccc3)s2)c1`, 2.52%. With `CN(CC1CCCO1)S(=O)(=O)c1ccc(C(=O)Nc2ccc([N+](=O)[O-])cc2)cc1` (stereo not drawn) the figure was -4.55%; with `CCCNC(=O)Nc1ccc2c(c1)C(=O)N(C)C[C@@H](OC)[C@H](C)CN(C(=O)C1CCCCC1)[C@H](C)CO2`, 12.3%. With `O=C(C[C@H]1CC[C@@H]2[C@H](COC[C@@H](O)CN2Cc2cc(F)cc(F)c2)O1)NC1CCC1` the figure was 4.75%. As for `CCOC(=O)c1c(C)[nH]c2c1-c1ccccc1C(=O)C2=O`, the inhibition is 107% (active). In the case of `C[C@H]1CN([C@@H](C)CO)C(=O)Cc2cc(NC(=O)Nc3cccc4ccccc34)ccc2O[C@@H]1CN(C)C` it was -5.56%; in that of `CN(C)CC#Cc1ccc([C@@H]2[C@H](CO)N3CCCCN(C(=O)Nc4ccc(F)cc4)C[C@@H]23)cc1`, 92.8% (active); in that of `OCCCNc1nccc(-c2cc(Nc3cccc(Cl)c3)ncn2)n1`, 107% (active). With `C[C@@H]1CN([C@H](C)CO)C(=O)c2cccc(NC(=O)c3nc4ccccc4s3)c2O[C@H]1CN(C)S(=O)(=O)c1ccc(Cl)cc1` the figure was 66.2% (active); with `COc1cccc(-c2cnc3c(c2)C(=O)N([C@@H](C)CO)C[C@@H](C)[C@@H](CN(C)Cc2ccc(C(=O)O)cc2)O3)c1`, -16.9%.

For `CO[C@H]1CN(C)C(=O)c2cc(NC(=O)c3ccc4c(c3)OCO4)ccc2OC[C@@H](C)N(CCC(F)(F)F)C[C@H]1C`, the inhibition is -3.09%.

In the case of `C[C@@H]1CN([C@@H](C)CO)C(=O)c2cc(NC(=O)NC3CCCCC3)ccc2O[C@@H](C)CCCCO[C@H]1CN(C)Cc1ccccc1`, the inhibition is -10.1%.

As to `CCC(=O)Nc1ccc2c(c1)OC[C@@H](C)N(Cc1ccccc1OC)C[C@H](C)[C@H](OC)CN(C)C2=O`, the inhibition was -6.79%. In the case of `C[C@H]1CCCCO[C@H](CN(C)Cc2ccccc2)[C@@H](C)CN([C@@H](C)CO)C(=O)c2cc(NC(=O)NC3CCCCC3)ccc2O1` it was 5.95%; in that of `O=C(NS(=O)(=O)c1cccs1)[C@H]1O[C@@H](n2ccc(=O)[nH]c2=O)[C@H](O)[C@@H]1O`, -7.69%.
